Test results as given in the OligoGym collection.
Also: reference of the scale not given here.

What follows are sequences tested against TBC1D7 (assay: pooled miR-30 sensor sort-seq; sequence = guide strand). Settings: shRNA.
In the case of AAGAACACAATGCTCACTGTGG, the sensor-assay potency score (higher = more potent) is reported as -0.247.
Work on TATCTTCTCTGCACTGTTCAGT yielded a sensor-assay potency score (higher = more potent) of 0.23.
TTCGACAGCTACAAAAACTAGG was tested, and the sensor-assay potency score (higher = more potent) was -0.269.
Sequence TTGCTCACGATCGCGTCTGAGC has a sensor-assay potency score (higher = more potent) of -1.01.
TTTAATTGGTTCACAAAGCGTC gave a sensor-assay potency score (higher = more potent) of -0.134.

These sequences were tested against TBPL2 in the same assay as above. Settings: shRNA.
ATAAGCAACACAATTCGTGGTT was tested, and the sensor-assay potency score (higher = more potent) was 0.695.
TTAAAATCGAGGAATCTGGCAG was tested, and the sensor-assay potency score (higher = more potent) was 0.087.
TATGACAGCAGCAAACCTCTTT showed a sensor-assay potency score (higher = more potent) of -0.118.
With TACAACTGGGCTGAACAGGGGA the sensor-assay potency score (higher = more potent) was 0.181.
In the case of TAAGCAACACAATTCGTGGTTT, the sensor-assay potency score (higher = more potent) is reported as -0.141.
ATTTTCTTGCTGCAAGTCGAGA gave a sensor-assay potency score (higher = more potent) of -1.3.
TTTTAGAATAGGATAGATGTTT was tested, and the sensor-assay potency score (higher = more potent) was -0.912.
TCTTGCTGCAAGTCGAGACTGC gave a sensor-assay potency score (higher = more potent) of 0.000545.
TACAGTGGAAACTATATTCTGT gave a sensor-assay potency score (higher = more potent) of 0.659.
With TACAATTCCACAACATTCTGAA the sensor-assay potency score (higher = more potent) was 0.364.
TTCCTGGGTAACTTCATCTGGT showed a sensor-assay potency score (higher = more potent) of -0.0709.

These sequences were tested against TBX10 in the same assay as above. Settings: shRNA.
Sequence TTCTGATAGGCTGTCACTGCTG has a sensor-assay potency score (higher = more potent) of -0.605.
For TTGTTGGGGTCTTTCTCCCTGT, the sensor-assay potency score (higher = more potent) was -0.814.
Work on TAGCGCTCACTGTCCTTGCGTG yielded a sensor-assay potency score (higher = more potent) of -0.517.
TCACTCTGGACACACGTGGGTT gave a sensor-assay potency score (higher = more potent) of -1.06.
With TCCAGCTGAACTGTCACTCTGG the sensor-assay potency score (higher = more potent) was -0.454.
For TTGGTGACGATCATCTCAGTGC, the sensor-assay potency score (higher = more potent) was -0.282.
In the case of TATGGTGCTGGTCGGGTCCTTG, the sensor-assay potency score (higher = more potent) is reported as -1.11.
TGGAGGTGGAAGCTGAAGCTTT showed a sensor-assay potency score (higher = more potent) of -1.2.
With TTCATCTCCAGCTGAACTGTCA the sensor-assay potency score (higher = more potent) was -0.543.
Sequence ATACCTGTATCTCTTGTCGTCC has a sensor-assay potency score (higher = more potent) of -0.36.
Sequence TTGCTGGCGATTTTCAGCTGGG has a sensor-assay potency score (higher = more potent) of -0.663.
TATCTCTTGTCGTCCAGGGGGA showed a sensor-assay potency score (higher = more potent) of -0.47.

What follows are sequences tested against TBX15 in the same assay as above. Settings: shRNA.
TTAGATTACACAGCTGGCTTTC gave a sensor-assay potency score (higher = more potent) of -0.575.
TTGATCATCCAACTCATTGTTG gave a sensor-assay potency score (higher = more potent) of -0.489.
In the case of TAGGCTTCCATCTTGCTGTTGC, the sensor-assay potency score (higher = more potent) is reported as 0.42.
TTCAGTTCCAATATCATGGAAC showed a sensor-assay potency score (higher = more potent) of -0.282.
For TGTCTTTCCACTCTCATCCATT, the sensor-assay potency score (higher = more potent) was -1.03.
TTGTACACAGACAAATTCTTGG was tested, and the sensor-assay potency score (higher = more potent) was -0.17.
TACACAGACAAATTCTTGGTGA gave a sensor-assay potency score (higher = more potent) of 0.47.
Work on TTTTAATCTGGTAATCTGCTGA yielded a sensor-assay potency score (higher = more potent) of 0.443.
For TTTCGGTCAATTTTTAATCTGG, the sensor-assay potency score (higher = more potent) was -0.172.
With TTGCTATGTAGTACTGCTGATG the sensor-assay potency score (higher = more potent) was -1.07.
Work on TTAATCTGGTAATCTGCTGATT yielded a sensor-assay potency score (higher = more potent) of -0.87.
